From PubChem BioAssay (NCATS)
Where “and” joins values, the source holds several entries; their conditions need not be identical. Equal entries are not always repeated. Inconclusive results are not listed. Calls of active or inactive are those of the source. Unless noted, calls follow the shape of the dose curve; as a rule, active = well fitted curve in the direction sought with a large enough effect; inconclusive = small, poorly fitted or top-dose-only effect, or another doubt; inactive = no such curve, though single readings can be large; an effect the other way counts as inactive or inconclusive.

Columns and labels:
[1] = Cell Viability - BJ (AID 421; calls by dose curve;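 also: potency is read from the fitted curve at half-maximal effect; cells exposed to compound for 40 hours at 37 °C before readout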); details: BJ fibroblast viability, qHTS
Outline: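 Cytotoxicity in human BJ foreskin fibroblasts is scored as loss of cellular ATP after a 40-hour exposure, measured by luciferase luminescence. Controls are DMSO and 100 uM tamoxifen.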

[2] = Cell Viability - Jurkat (AID 426;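 active = dose-dependent loss of cell ATP signal giving a full or clear fitted curve, ranked by lower potency value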;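 also: potency is read from the fitted curve at half-maximal effect; cells exposed to compound for 40 hours at 37 °C before ATP read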); details: qHTS
Outline: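 Seed 5000 Jurkat E6-1 cells/well; add compound; incubate 40 hr at 37 °C; add CellTiter-Glo; wait 20 min at room temperature; read luminescence. Fit concentration-response with Hill equation for AC50.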

[3] = Cell Viability - Hek293 (AID 427;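 active = compounds whose dose-response curve shows a full or clear partial loss of cell viability, called from curve shape rather than a numeric limit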;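 also: potency is read from the fitted curve at half-maximal effect; cells exposed to compound for 40 hours at 37 °C before reading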); details: qHTS
Outline: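 qHTS, human embryonic kidney (adenovirus-transformed) cells; 40 hr cpd, 37 °C; CellTiter-Glo ATP luminescence. Norm: DMSO = 0, 100 uM tamoxifen = 100% inhibition. Hill-fit AC50.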

[4] = Cell Viability - HepG2 (AID 433; calls by dose curve;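 also: potency is read from the fitted curve at half-maximal effect; potency for ATP loss meaning cytotoxicity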); details: qHTS
Outline: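 Cytotoxicity is scored as loss of intracellular ATP in HepG2 cells exposed to compounds for 40 h. Concentration-response curves, normalized to DMSO and 100 uM tamoxifen, give AC50 values.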

[5] = Cell Viability - MRC5 (AID 434; calls by dose curve;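 also: potency is read from the fitted curve at half-maximal effect; cells exposed to compound for 40 hours at 37 °C; potency reflects cytotoxicity seen as loss of intracellular ATP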); details: MRC5 lung fibroblast viability, qHTS
Outline: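 qHTS cytotoxicity in human lung fibroblast MRC5 cells; 40 hr treatment, 37 °C; cellular ATP by luciferase luminescence; DMSO = 0%, 100 uM tamoxifen = 100% inhibition; Hill-fit AC50.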

[6] = Cell Viability - SK-N-SH (AID 435; calls by dose curve;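 also: potency is read from the fitted curve at half-maximal effect; compound exposure lasted 40 h at 37 °C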); details: SK-N-SH neuroblastoma cell viability qHTS
Outline: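 Cells seeded at 1500 per well and incubated 5 hr at 37 °C. Compound added, then 40 hr at 37 °C. CellTiter-Glo added, 20 min at room temperature, luminescence read.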

[7] = Cell Viability - HUV-EC-C (AID 542); details: HUV-EC-C endothelial cell viability, qHTS; series mostly up to 92.2 µM; also: % is scaled to controls: 0 for no effect and ±100 for the full control effect; nearly all actives have a fitted effect of over 35% in size
Outline: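 Decrease in cellular ATP, quantified by luciferase luminescence, reflects toxicity in normal human vascular endothelial HUV-EC-C cells given compound for 40 hr in complete culture medium. Values are AC50s from concentration-response curves.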

[8] = Cellular Toxicity (caspase-3) HepG2 (AID 654); details: HepG2 caspase-3 activation, luminescence, 0% = DMSO only, 100% = tamoxifen; series mostly up to 92.2 µM;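 also: cells exposed to compound for 16 hours before reading; 0% = DMSO alone and 100% = caspase signal from 100 µM tamoxifen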
Outline: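 qHTS, HepG2, 1500 cells/well, complete medium; cpd 16 h 37 °C; Caspase-Glo 3/7, 20 min RT; lum. Norm: DMSO vs 100 uM tamoxifen; AC50 Hill fit.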

[9] = Cellular Toxicity (caspase-3) HUV-EC-C (AID 656); details: HUV-EC-C cells, caspase-3 activation (apoptosis), vehicle = 0, 100 µM tamoxifen = 100%; series mostly up to 92.2 µM
Outline: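 Read-out: luminescence proportional to caspase 3/7 activity, measured 20 min after adding Caspase-Glo 3/7 reagent. Cells (HUV-EC-C) had received compound for 16 hr at 37°C. Increases relative to DMSO and 100 uM tamoxifen gave concentration-response AC50 values.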

[10] = Cellular Toxicity (caspase-3) BJ (AID 658); details: BJ fibroblasts, luminescence, normalized: DMSO 0%, staurosporine 100%; series mostly up to 91.7 µM
Outline: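 Readout: Caspase-Glo 3/7 luminescence increase in BJ cells after 16 hr treatment at 37 °C. Staurosporine and tamoxifen served as positive controls; AC50 values came from Hill modelling of data normalized to DMSO and 10 uM staurosporine.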

[11] = Cellular Toxicity (caspase-3) Mesangial (AID 660); details: mesangial cells, normalized: DMSO 0%, 100 µM tamoxifen 100%; series mostly up to 91.7 µM;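 also: cells exposed to compound for 16 h before the caspase read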
Outline: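 Concentration-response qHTS: compound-induced rise in caspase 3/7 luminescence in human mesangial cells after 16 h, normalized to DMSO and 100 uM tamoxifen controls.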

[12] = Cellular Toxicity (caspase-3) SK-N-SH (AID 661); details: SK-N-SH caspase-3 activation, qHTS; series mostly up to 91.7 µM
Outline: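 Caspase 3/7 activation is measured as a luminescence increase from aminoluciferin released by substrate cleavage in SK-N-SH cells after 16 hr compound treatment; values are AC50 from concentration-response curves.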

[13] = Cellular Toxicity (caspase-3) H-4-II-E (AID 663); details: H-4-II-E rat hepatoma; Potency: caspase-3 activation; series mostly up to 92.2 µM;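 also: cells exposed to compound for 16 hr before readout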
Outline: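 Apoptosis induction is scored as increased luminescence from caspase 3/7 substrate cleavage in rat hepatoma H-4-II-E cells exposed to compound for 16 hr. Activity is scaled between DMSO and 100 uM tamoxifen.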

[14] = Cellular Toxicity (caspase-3) N2a (AID 665); details: N2a cells, luminescence, normalized: DMSO 0%, 10 µM staurosporine 100%; series mostly up to 92.2 µM;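 also: compound exposure lasted 16 h at 37 °C before readout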
Outline: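 Plated mouse neuroblastoma N2a cells received titrated compounds for 16 h in complete medium. Caspase activity was then detected with a peptide-aminoluciferin luminescent reagent.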

[15] = Cell Viability - LYMP1-002 - Assay at 16 hr (AID 948); details: LYMP1-002 lymphoblastoid cell viability; series mostly up to 92.2 µM;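 also: 0% = DMSO alone and full effect = 92 µM tetraoctylammonium bromide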
Outline: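 Acute cytotoxicity is scored as a concentration-dependent fall in intracellular ATP in a human lymphoblastoid line (LYMP1-002) after 16 hr compound exposure at 37 C, measured by luciferase luminescence.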

[16] = MultiTox-Fluor Cytotoxicity Assay - LYMP1-003 - Dead Cells (AID 961); details: LYMP1-003 lymphoblastoid cells, dead-cell protease fluorescence; series mostly up to 92.2 µM;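 also: cells exposed to compound for 16 h at 37 °C; nearly all actives have a fitted effect of over 70% in size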
Outline: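 LYMP1-003 lymphoblastoid, 2500 cells/well, 5 hr settle then 16 hr cpd at 37 C; MultiTox-Fluor reagent 60 min RT; Ex/Em 485/520 dead-cell signal; norm. DMSO = 0%, 15 uM tetraoctylammonium bromide = 100%; Hill AC50.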

[17] = Cell Viability - LYMP2-023 (AID 975); details: LYMP2-023 lymphoblastoid cell viability; series mostly up to 92.2 µM;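 also: cellular ATP measured by luciferase luminescence as viability proxy; cells exposed to compound for 24 hours at 37 °C; plate controls were DMSO only for no effect and 92 µM tetraoctylammonium bromide control for full effect; nearly all actives have a fitted effect of over 55% in size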
Outline: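 Concentration-dependent drop in intracellular ATP measures acute cytotoxicity in a human lymphoblastoid line treated for 24 hours in complete culture medium. AC50 values are taken from Hill-equation fits of qHTS data.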

[18] = Cell Viability - LYMP2-008 (AID 980); details: LYMP2-008 lymphoblastoid cell viability, qHTS; series mostly up to 92.2 µM;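 also: cells exposed to compound for 24 h at 37 °C; % is scaled to controls: 0 for no effect and ±100 for the full control effect; nearly all actives have a fitted effect of over 60% in size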
Outline: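 Acute cytotoxicity is scored as concentration-dependent loss of cellular ATP in a human lymphoblastoid line after 24 hr treatment at 37 C. ATP is quantified by luciferase luminescence.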

[19] = qHTS Assay for Identification of Small Molecule Inducers of Hypoxia Response (AID 2120; active = well fitted curve in the direction sought with a large enough effect in the signal ratio, with a control signal flat, not every such curve was filed as active; the % refers to the signal ratio; also: 0% is about no effect); details: hypoxia response reporter cells, beta-lactamase ratio readout; series mostly up to 104 µM
Outline: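 Induction of beta-lactamase reporter activity was measured in CellSensor HRE-bla ME-180 cells after 17 h compound treatment at 37 degrees C, using CCF4 substrate and the 460nm/530nm emission ratio to derive AC50 values.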

[20] = qHTS assay for cell viability of HEK293 cells (AID 743288); details: ATP luminescence (CellTiter-Glo), 18 h, hits give low values; also: % is scaled to controls: 0 for no effect and ±100 for the full control effect; nearly all actives have a fitted effect of over 50% in size
Outline: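 The Tox21 protocol used parental HEK293 cells treated for 18 h at 37 C with compounds delivered by pintool; ATP-coupled luminescence after 30 min at room temperature gave viability.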

O=[N+]([O-])c1ccccc1-c1ccccc1
inactive: Potency [1] > 92 µM | Potency [2] > 92 µM | Potency [3] > 92 µM | Potency [4] > 92 µM | Potency [5] > 92 µM | Potency [6] > 92 µM | Potency [7] | outcome [8] | outcome [9] | outcome [10] | outcome [11] | Potency [12] | Potency [13] | outcome [14] | outcome [15] | Potency [16] | Potency [17] | Potency [18] | Potency [19] | max response [20] 0.829%

C=CC(=O)OCC(C)C
inactive: Potency [1] > 92 µM | Potency [2] > 92 µM | Potency [3] > 92 µM | Potency [4] > 92 µM | Potency [5] > 92 µM | Potency [6] > 92 µM | Potency [7] | outcome [8] | outcome [9] | outcome [10] | outcome [11] | Potency [12] | Potency [13] | outcome [14] | outcome [15] | Potency [16] | Potency [17] | Potency [18] | Potency [19] | max response [20] 2.29%

Oc1c(Cl)cccc1Cl
inactive: Potency [1] > 92 µM | Potency [2] > 92 µM | Potency [3] > 92 µM | Potency [4] > 92 µM | Potency [5] > 92 µM | Potency [6] > 92 µM | Potency [7] | outcome [8] | outcome [9] | outcome [10] | outcome [11] | Potency [12] | Potency [13] | outcome [14] | outcome [15] | Potency [16] | Potency [17] | Potency [18] | Potency [19] | max response [20] -3.49%

C/C=C/CC#N
inactive: Potency [1] > 92 µM | Potency [2] > 92 µM | Potency [3] > 92 µM | Potency [4] > 92 µM | Potency [5] > 92 µM | Potency [6] > 92 µM | Potency [7] | outcome [8] | outcome [9] | outcome [10] | outcome [11] | Potency [12] | Potency [13] | outcome [14] | outcome [15] | Potency [16] | Potency [17] | Potency [18] | Potency [19] | max response [20] -10.8%

CCOC(=O)CBr
inactive: Potency [1] > 92 µM | Potency [2] > 92 µM | Potency [3] > 92 µM | Potency [4] > 92 µM | Potency [5] > 92 µM | Potency [6] > 92 µM | Potency [7] | outcome [8] | outcome [9] | outcome [10] | outcome [11] | Potency [12] | Potency [13] | outcome [14] | outcome [15] | Potency [16] | Potency [17] | Potency [18] | Potency [19] | max response [20] -5.15%

Cc1ccc(N)c(C)c1
inactive: Potency [1] > 92 µM | Potency [2] > 92 µM | Potency [3] > 92 µM | Potency [4] > 92 µM | Potency [5] > 92 µM | Potency [6] > 92 µM | Potency [7] | outcome [8] | outcome [9] | outcome [10] | outcome [11] | Potency [12] | Potency [13] | outcome [14] | outcome [15] | Potency [16] | Potency [17] | Potency [18] | Potency [19] | max response [20] 1.36%

C=CC(=O)OC
inactive: Potency [1] > 92 µM | Potency [2] > 92 µM | Potency [3] > 92 µM | Potency [4] > 92 µM | Potency [5] > 92 µM | Potency [6] > 92 µM | Potency [7] | outcome [8] | outcome [9] | outcome [10] | outcome [11] | Potency [12] | Potency [13] | outcome [14] | outcome [15] | Potency [16] | Potency [17] | Potency [18] | Potency [19] | max response [20] 4.03%

CC(C)[C@]12CC(=O)[C@H](C)[C@H]1C2
inactive: Potency [1] > 92 µM | Potency [2] > 92 µM | Potency [3] > 92 µM | Potency [4] > 92 µM | Potency [5] > 92 µM | Potency [6] > 92 µM | Potency [7] | outcome [8] | outcome [9] | outcome [10] | outcome [11] | Potency [12] | Potency [13] | outcome [14] | outcome [15] | Potency [16] | Potency [17] | Potency [18] | Potency [19] | max response [20] 18.6% and -3.71%

Nc1ccc2ccccc2c1
inactive: Potency [1] > 92 µM | Potency [2] > 92 µM | Potency [3] > 92 µM | Potency [4] > 92 µM | Potency [5] > 92 µM | Potency [6] > 92 µM | Potency [7] | outcome [8] | outcome [9] | outcome [10] | outcome [11] | Potency [12] | Potency [13] | outcome [14] | outcome [15] | Potency [16] | Potency [17] | Potency [18] | Potency [19] | max response [20] 3.26%

CCCBr
inactive: Potency [1] > 92 µM | Potency [2] > 92 µM | Potency [3] > 92 µM | Potency [4] > 92 µM | Potency [5] > 92 µM | Potency [6] > 92 µM | Potency [7] | outcome [8] | outcome [9] | outcome [10] | outcome [11] | Potency [12] | Potency [13] | outcome [14] | outcome [15] | Potency [16] | Potency [17] | Potency [18] | Potency [19] | max response [20] -3.65%

CC(C)(C)C(O)(CCc1ccc(Cl)cc1)Cn1cncn1 (stereo not given)
inactive: Potency [1] > 92 µM | Potency [2] > 92 µM | Potency [3] > 92 µM | Potency [4] > 92 µM | Potency [5] > 92 µM | Potency [6] > 92 µM | Potency [7] | outcome [8] | outcome [9] | outcome [10] | outcome [11] | Potency [12] | Potency [13] | outcome [14] | outcome [15] | Potency [16] | Potency [17] | Potency [18] | Potency [19] | max response [20] -1.87% and -20%
